JMJD2A Tudor: qHTS Assay for Inhibitors of JMJD2A-Tudor Domain. AlphaScreen JMJD2A-Tudor / H3K4me3 peptide binding. Potency, µM (top dose mostly 114 µM), for the others: at the top dose activity change, negative = inhibition, usual class: inhibitors. actives 4.4% (n = 390,000); further: on the % scale 0 is the no-effect control and ±100 the full control effect; nearly all actives have a fitted effect of over 50% in size
HP1b chromo inh: HTS for Inhibitors of HP1-beta Chromodomain Interactions with Methylated Histone Tails; AlphaScreen HP1-beta / biotin-H3K9me3 peptide binding; actives 0.56% (n = 390,000); Potency, µM (highest dose often 114 µM), inactives show at the highest dose activity change, negative = inhibition, usual class: inhibitors; further: nearly all actives have a fitted effect of over 70% in size
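Compound inhibition of the preformed complex between 50 nM HP1-beta and 50 nM biotinylated H3K9me3 peptide was read by AlphaScreen. Buffer was PBS pH 7.4 with 0.01% Tween-20. Incubations ran 30 min at room temperature, with 10 ug/mL donor/acceptor beads.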
GLS inhibitor: qHTS for Inhibitors of Glutaminase (GLS); Glutaminase kidney isoform, mitochondrial (Homo sapiens), O94925; GLS enzymatic activity, qHTS titration; Potency, µM (top dose mostly 45.5 µM), for the others: top-dose activity change, negative = inhibition, actives largely listed as inhibitors; actives 0.21% (n = 410,000); AID 624170, 2012; further: on the % scale 0 is the no-effect control and ±100 the full control effect
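hKGA; 45 mM KH2PO4 pH 8.2 + 0.02% Tween-20; cpd via pin tool; 1 mM Gln soln; GluOx/HRP/Amplex Red; RT 30 min; fluor. t0 & final.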
BAZ2B block: qHTS Assay for Inhibitors of BAZ2B | AlphaScreen BAZ2B-H3K14Ac peptide displacement | Bromodomain adjacent to zinc finger domain protein 2B (Homo sapiens), Q9UIF8 | actives 4.4% (n = 360,000) | Potency, µM (series often up to 114 µM), for inactives: at the top dose activity change, negative = inhibition, most hits filed as inhibitors | AID 504333, 2011; further: on the % scale 0 is the no-effect control and ±100 the full control effect; nearly all actives have a fitted effect of over 60% in size
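Complex of BAZ2B and biotin-H3K14Ac (50 nM apiece) forms over 30 min at RT, then faces library compounds up to 110 uM for another 30 min; AlphaScreen beads added, 20 min dark incubation, luminescence read.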
G9a block: qHTS Assay for Inhibitors of Histone Lysine Methyltransferase G9a. Histone-lysine N-methyltransferase EHMT2 (Homo sapiens), Q96KQ7. G9a H3K9 monomethylation, AlphaScreen, 2 h. Potency, µM (highest dose often 102 µM), for the others: at the top dose activity, negative = inhibition, actives largely listed as inhibitors. actives 8.8% (n = 350,000). AID 504332, 2011; further: on the % scale 0 is the no-effect control and ±100 the full control effect; nearly all actives have a fitted effect of over 75% in size
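G9a (20 nM) was preincubated 15 min with compound, then reacted 2 h at room temperature with 500 nM biotin-H3K9 peptide and 20 µM SAM. Monomethyl-H3K9 detected by AlphaScreen using anti-H3K9me1 antibody.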
The depositor's hits bear a star; ? = inconclusive; / = no result shown; ! = not active in a repeat; [ ] = another dose, or the depositor's remark. Most compounds without a hit are left out; they make up all but 10% or so of the library. The call rests on the fitted dose curve; in most records, active means well fitted curve in the direction sought with a large enough effect; inconclusive means small, poorly fitted or top-dose-only effect, or another doubt; inactive means no such curve, though single readings can be large; an effect the other way counts as inactive or inconclusive. Potency means the concentration at half of the fitted maximal effect.

SMILES | JMJD2A Tudor | HP1b chromo inh | GLS inhibitor | BAZ2B block | G9a block
CCC(C)N1C(=O)/C(=C\c2cnc(N(C)C)nc2)C(=O)NC1=S (centres undefined) | ? | -0.8% | ? | ? | 7.94µM*
CCCCOC(=O)CCN1C(=O)/C(=C2\SC(=S)N(CCC(=O)OCCCC)C2=O)SC1=S | ? | ? | 9.9% | ? | ?
CC(=NCCN1CCCCC1)c1c(O)n(Cc2ccccc2)c(=O)[nH]c1=O | -4.5% | 39.1% | -14.7% | 5.5% | 39.8µM*
COc1ccc(CCNCc2c(OC)ccc3ccccc23)cc1 | 22.4µM* | ? | -0.5% | 35.5µM* | 14.1µM*
CNC(C(=O)c1ccccc1)C(OC(C)C)c1ccc(Cl)cc1 (centres undefined) | -12.6% | 29.1% | 7.8% | -16.4% | 1.4%[12.7 µM]
COc1cccc(-n2c(O)c(C=NCCN3CCOCC3)c(=O)[nH]c2=O)c1 | -10.8% | 62.8% | -2.6% | 7.6% | 44.7µM*
CN(CCC(N)CC(=O)NC1C=CC(n2ccc(N)nc2=O)OC1C(=O)O)C(=N)N (centres undefined) | / | / | / | / | -45.3%[2.33 µM]
CCCCCCn1c(O)c(C=NCCN2CCCCC2)c(=O)[nH]c1=O | -15.2% | 28.3% | 9.3% | 0.0% | 18.6%[12.7 µM]
CNC(C(=O)c1ccccc1)C(OC)c1ccc(C)cc1 (centres undefined) | -27.7% | 32.3% | -11.7% | -1.8% | 44.7µM*
COC(=O)CC1=C(C(=O)OC)C2(C(=O)Nc3c(C)cccc32)C(C#N)=C(N)O1 (centres undefined) | -1.5% | 32.8% | -1.5% | -26.8% | ?
CCOC(=O)c1ccc2c(c1)N(CC)C(=O)c1ccccc1S2 | -3.0% | 24.0% | -5.6% | -6.7% | 44.7µM*
CC(=O)c1c(COC(=O)c2cccnc2)nc2ccccc2[n+]1[O-] | -9.1% | 28.4% | -1.8% | 4.8% | 10µM*
O=C1C=C2C=C[C@@H]3CC2(O1)[C@H]1CCCCN31 | -0.7% | 31.8% | 37.1% | -4.1% | ?
CCOC(=O)c1c(C)n(Cc2ccco2)c2ccc(OC)cc12 | -12.0% | 19.4% | 4.9% | 19.3% | 8.7%
COc1cc2c(cc1OC)C(C)NCC2 (centres undefined) | -4.8% | 58.6% | 1.4% | -2.3% | -22.5%[59 µM]
Fc1ccc(CNCCc2ccccc2)cc1 | 22.4µM* | ? | 6.7% | / | ?
COc1ccc(N2C(=O)/C(=C/c3cc(C)n(-c4ccc(C)cn4)c3C)C(=O)NC2=S)c(OC)c1 | 39.8µM* | -12.2% | ? | ? | 31.6µM*
CC(=NCCC1=CCCCC1)c1c(O)n(C)c(=O)n(C)c1=O | -15.0% | -1.7% | -13.1% | -1.8% | 2.6%[0.501 µM]
CCCN1CCO[C@@H]2c3cc(O)ccc3OC[C@H]21 | -9.4% | 76.5% | 31.9% | -3.2% | 17.8µM*!
C=CCN1C(=O)/C(=C/c2cc(C)n(-c3cccnc3)c2C)C(=O)NC1=S | -12.5% | 4.1% | ? | -38.7% | ?
O=C(Cc1ccc(Cl)c(Cl)c1)N1CCCCC1CN1CCCC1 (centres undefined) | / | / | / | / | 26.7µM*
COc1ccc(CCNCc2cc(OC)cc(OC)c2)cc1 | / | / | 2.2% | / | /
Cc1cccc(N2C(=O)NC(=O)/C(=C\C=C\c3ccco3)C2=O)c1 | ? | -19.9% | 26.6% | ? | 3.98µM*
COC(=O)C1=C(c2ccc3ccccc3c2)C[C@@H]2CC[C@H]1N2C(=O)NCC1CC1 | -7.7% | 27.5% | 2.9% | -9.5% | -16.2%[0.501 µM]
NC1CCCCC1N=Cc1c(O)n(Cc2ccc(F)cc2)c(=O)[nH]c1=O (centres undefined) | -17.4% | 17.3% | 0.5% | ? | 0.891µM*
[Cl][Pt+2][Cl].[NH-]C1CCCCC1[NH-] (centres undefined) | 79.4µM* | -38.3% | 15.0% | -10.4% | 10µM*
COc1ccc2c(c1)CC1(CN2C)C(=O)NC(=O)N(c2ccc(C)cc2)C1=O (centres undefined) | -7.9% | 49.0% | 16.5% | ? | ?

Compound activity deposited in PubChem BioAssay by National Center for Advancing Translational Sciences (NCATS).
